Test results: PubChem BioAssay AID771 (SRMLSC, 2007)
Among all 3,300 compounds or so, about 55 (2%) were called active. The sample holds actives, similar compounds and a random draw of the others, so the mix is not that of the screen.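 How the source made its calls: active means growth inhibition above 90%, meaning viable cell count by imaging cut by more than 90% versus vehicle controls; inactive means growth inhibition below 90%.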

Assay: HT29 colon tumor cell growth inhibition, primary screen, imaging, high content imaging, 48 h, CellTiter-Glo (AID 771);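 on condensed nuclei: condensed means Hoechst nuclear area under control median minus 1.5 SD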
Conditions: HCS imaging cell count, at 10 µM, stronger effect = higher value; for condensed nuclei: measured here: percent cells with condensed nuclei
[1] = measured here: ATP CellTiter-Glo viability inhibition

Row | SMILES | growth inhibition | growth inhibition [1] [%] | condensed nuclei [%]
1 | CCN(CC)c1ccc2cc(C(=O)Nc3ccccn3)c(=O)oc2c1 | -58.4% (inactive) | -2.93 | 2.18
2 | OCCNc1ncnc2c1c(-c1ccccc1)c(-c1ccccc1)n2Cc1ccco1 | 37.6% (inactive) | 15.3 | 3.02
3 | C[C@]12CC[C@@H]3c4ccc(O[C@@H]5O[C@H](C(=O)O)[C@@H](O)[C@H](O)[C@H]5O)cc4CC[C@H]3[C@@H]1C[C@@H](O)[C@@H]2O | -7.06% (inactive) | – | 1.8
4 | CCN(CC)CCOC(=O)C1(c2ccc(OC)c(OC)c2)CCCC1 | -76.7% (inactive) | -5.14 | 1.64
5 | CC1(C)Cc2nc(N)c(C(=O)NCCO)cc2CO1 | -4.53% (inactive) | -20.8 | 3.27
6 | O=c1c(C=NCCCn2ccnc2)c(-c2ccccc2)[nH]n1-c1nc2ccccc2s1 | 1.39% (inactive) | 1.73 | 3.29
7 | CCCCCCn1cc(C(=O)O)c(=O)c2ccccc21 | -27.6% (inactive) | 1.82 | 2.69
8 | CCN(CC)c1ccc(-c2nn3c(-c4cccnc4)nnc3s2)cc1 | 90.1% (active) | 75 | 4.92
9 | O=C(NCCCn1ccnc1)c1cccnc1 | -11.4% (inactive) | -30.1 | 2.67
10 | COc1cccc2c(=O)c(SC(F)(F)C(F)C(F)(F)F)c(C)[nH]c12 (configuration not stated) | 91.7% (active) | 63.5 | 11.3
11 | CN(C)CC(O)COc1cccc(OCC(O)CN(C)C)c1 (configuration not stated) | 26.5% (inactive) | -7 | 1.99
12 | COc1ccc([C@@H]2Sc3ccccc3N(CCN(C)C)C(=O)[C@@H]2OC(C)=O)cc1 | -4.52% (inactive) | – | 2.39
13 | CCOc1ccc(-c2nnc3sc(COc4ccccc4)nn23)cc1 | 41.5% (inactive) | -17 | 2.51
14 | CC1(C)Cc2c(c(-c3ccccc3)[nH]c(=O)c2C#N)CS1 | 40.9% (inactive) | 27.6 | 3.57
15 | Fc1ccccc1-c1nc(NCCCN2CCOCC2)c2ccccc2n1 | 40% (inactive) | 34.1 | 7.24
16 | Cc1ccc(NC(=O)CSC2=C(C#N)C(c3ccco3)C3=C(CCCC3=O)N2)cc1 (configuration not stated) | 18.9% (inactive) | -18.4 | 2.42
17 | COC(=O)c1cccc(Nc2cc(C)nc(-c3ccccc3O)n2)c1 | 91.6% (active) | 77.4 | 8.33
18 | Clc1ccc(-n2ncc3c(NCc4cccs4)ncnc32)cc1 | -9.4% (inactive) | -1.37 | 3.73
19 | COc1cccc(N2CCN(c3ncnc4c3[nH]c3ccccc34)CC2C)c1 (configuration not stated) | 89.8% (inactive) | 62.2 | 5.36
20 | COc1ccc(OCC(=O)N2CCN(C(=O)c3cccc4ccccc34)CC2)cc1 | -1.2% (inactive) | -3.25 | 2
21 | CCN(CC)c1ccc2cc(-c3nnc(-c4ccncc4)o3)c(=O)oc2c1 | 100% (active) | -8.56 | 1.36
22 | CCCOc1ccc(/C(O)=C2/C(=O)C(=O)N(CCN3CCOCC3)C2c2ccccc2)cc1 (configuration not stated) | 6.6% (inactive) | -7.42 | 3.56
23 | CCOc1ccc2nc(SCC(=O)Nc3ncccn3)[nH]c2c1 | -11.5% (inactive) | 0 | 3.9
24 | CN=C1c2cc3c(Br)c(OC)ccc3n2CCN1C | 13.5% (inactive) | 20.4 | 1.37
25 | Cc1ccc2[nH]c3c(N4CCN(Cc5ccc6c(c5)OCO6)CC4)ncnc3c2c1 | 94.2% (active) | 91.8 | 25.3

Row | SMILES | growth inhibition | growth inhibition [1] [%] | condensed nuclei [%]
26 | CCCc1nnc(SCc2ccc(OCC)cc2)n1N | 34.1% (inactive) | 0.5 | 1.98
27 | Cc1cc(=O)oc(C)c1C(=O)N[C@@H]1CCCCNC1=O | -26.2% (inactive) | -3.89 | 2.68
28 | CCOc1ccc(C2C(C(=O)c3ccc(C)o3)=C(O)C(=O)N2CCCN(CC)CC)cc1 (configuration not stated) | 17% (inactive) | 0.35 | 1.26
29 | COC(=O)c1[nH]c2cc(OC)ccc2c1NC(=O)CN1CCC(C(N)=O)CC1 | 49.4% (inactive) | -5.92 | 2.82
30 | COc1ccc(C(=O)NCCCCCC(=O)O)cc1OC | 5.72% (inactive) | 3.37 | 1.69
31 | CCOC(=O)CSc1nc(N(C)C)nc(N(C)C#N)n1 | 27.7% (inactive) | -19.8 | 1.4
32 | Cc1[nH]c2ccc3c(ncn3CCC#N)c2c1C | 3.78% (inactive) | 2.93 | 1.79
33 | COC(=O)c1[nH]c2cc(OC)ccc2c1NC(=O)CCN1CCCC(C)(C)C1 | 5.81% (inactive) | 8.79 | 1.83
34 | N#CC1=C(SCC(=O)c2ccccc2)NC2=C(C(=O)CCC2)C1c1ccco1 (configuration not stated) | 94.2% (active) | 71.1 | 25.7
35 | CC(C)Cc1[nH]c(=O)c(C#N)c2c1COC(C)(C)C2 | -9.54% (inactive) | 6.82 | 1.96
36 | COc1ccc(-n2ncc3c(Nc4cccc(C)c4)ncnc32)cc1 | 30.6% (inactive) | -2.53 | 3.63
37 | CCCc1[nH]nc2c1C(c1cccc(OC)c1)C(C#N)=C(N)O2 (configuration not stated) | 55.3% (inactive) | 9.76 | 16.6
38 | CC(C)CNC(=O)c1c(N)n(/N=C/c2ccccn2)c2nc3ccccc3nc12 | -40% (inactive) | -5.64 | 2.54
39 | CCn1cc(C(=O)NCCCN(C)C)c(=O)c2cc(F)c(N3CCN(C)CC3)cc21 | 23.8% (inactive) | -23.1 | 4.97
40 | COc1ccc(/C(O)=C2\C(=O)C(=O)N(c3cc(C)on3)C2c2cccc(OC)c2OC)cc1C (configuration not stated) | 37.5% (inactive) | -6.66 | 2.33
41 | C#CCSC1=C(C#N)C(c2cccs2)C(C(=O)OCC)=C(C)N1 (configuration not stated) | -11.7% (inactive) | -5.67 | 1.95
42 | CCCCOc1ccccc1C(=O)NCCCC(=O)O | 45.1% (inactive) | 27.4 | 2.4
43 | COC(=O)CSc1nc2sc3c(c2c(=O)n1C1CCCCC1)CCN(C)C3 | 31.7% (inactive) | -21.3 | 4.17
44 | COC(=O)c1[nH]c(C)c(/C(O)=C2\C(=O)C(=O)N(CCN3CCOCC3)C2c2ccccc2OC)c1C (configuration not stated) | 15.6% (inactive) | 7.04 | 1.6
45 | O=c1/c(=C/c2ccccn2)sc2n1CN(c1ccccc1)CN=2 | 1.6% (inactive) | 3.13 | 16.2
46 | CN(C1CCS(=O)(=O)C1)S(=O)(=O)c1cccc2nsnc12 (configuration not stated) | -12.3% (inactive) | 2.06 | 8.15
47 | Cc1cccc(-n2ncc3c(NCc4ccco4)ncnc32)c1 | 90.8% (active) | 68.2 | 5.66
48 | CNCCC=C1c2ccccc2CCc2ccccc21 | 97.6% (active) | – | 32.9
49 | Cc1ccc2[nH]c3c(N4CCOCC4)ncnc3c2c1 | 42.1% (inactive) | 15.8 | 0.48
50 | CCCCOC(=O)CSC1=C(C#N)C(c2ccc3c(c2)OCO3)CC(=O)N1 (configuration not stated) | -15.7% (inactive) | -8.71 | 2.23

Row | SMILES | growth inhibition | growth inhibition [1] [%] | condensed nuclei [%]
51 | CC/C(C)=C1\SC(N2CCN(C(C)=O)CC2)=NC1=O | -12% (inactive) | -28.4 | 2.39
52 | C(=N\n1cnnc1)/c1cccc(Oc2ccccc2)c1 | -29.2% (inactive) | -4.38 | 2.95
53 | CCn1nnc(C(=O)O)c1C(=O)O | -4.1% (inactive) | -5.53 | 2.3
54 | Clc1ccc(-n2ncc3c(NCc4ccccn4)ncnc32)cc1 | 38.1% (inactive) | 0.14 | 3.3
55 | Cc1c(N=Cc2c(O)n(C3CCCCC3)c(=O)[nH]c2=O)c(=O)n(-c2ccccc2)n1C | -40.9% (inactive) | -6.25 | 2.12
56 | Cc1ccc(NC(=O)c2cc(N3CCOCC3)nc3ccccc23)cc1 | 52% (inactive) | 31.6 | 7.65
57 | Brc1ccc2c(c1)CNc1c(ncnc1N1CCOCC1)O2 | 45.1% (inactive) | 12.2 | 0.48
58 | C[C@]12CC[C@@H]3c4ccc(OC(=O)c5ccccc5)cc4CC[C@H]3[C@@H]1CC[C@@H]2O | 90.5% (active) | – | 22.1
59 | CCc1[nH]nc2c1C(c1ccc(Br)s1)C(C#N)=C(N)O2 (configuration not stated) | 61% (inactive) | 16.8 | 4.86
60 | COCc1cc(=O)[nH]c(Nc2nc3ccc(C)cc3o2)n1 | 93% (active) | 69.7 | 0
61 | N#Cc1c(NCCN)nc(NCc2ccccc2)c2c1CCN(Cc1ccccc1)C2 | 93.1% (active) | 87.7 | 30.8
62 | O=C(O)c1ccc(COCC(F)(F)C(F)F)o1 | -17.7% (inactive) | -10.2 | 3.29
63 | CC(NCCC(c1ccccc1)c1ccccc1)c1ccccc1 (configuration not stated) | 95.3% (active) | – | 28.3
64 | N#CC1(c2ccccc2)CCC(=NO)CC1 (configuration not stated) | -54.8% (inactive) | -7.61 | 1.75
65 | Cc1[nH]c2ccc(F)cc2c(=O)c1SC(F)(F)C(F)C(F)(F)F (configuration not stated) | 31.7% (inactive) | -13.7 | 3.08
66 | COC(=O)c1ccccc1OCc1cccc(C)n1 | 39.5% (inactive) | 2.81 | 0.9
67 | N#CC12CCCCC1CC1CCCCC1(C#N)N2Cc1cccnc1 (configuration not stated) | 20.9% (inactive) | -2.93 | 2.55
68 | COc1cc2nc(-c3ccccc3)nc(N3CCCC3)c2cc1OC | 27.7% (inactive) | 3.73 | 2.25
69 | c1ccc(CN2CCN(c3ncnc4c3[nH]c3ccccc34)CC2)cc1 | 89.4% (inactive) | 57.3 | 10.8
70 | Cc1ccc(C(=O)CSC2=C(C#N)C(c3ccco3)C3=C(CCCC3=O)N2)cc1 (configuration not stated) | 86% (inactive) | 77.7 | 6.33
71 | CCN(CC)CCN1C(=O)C(=O)/C(=C(/O)c2c(C)[nH]c(C(=O)OC)c2C)C1c1ccccc1 (configuration not stated) | 29.2% (inactive) | 26.4 | 11
72 | CC(C)(C)C1CCC2(CC1)C(C#N)=C(SCC(=O)Nc1ccccc1)NC(=O)C2C#N (configuration not stated) | 91.4% (active) | 71.8 | 2.13
73 | CCOc1ccc(C2C(C#N)=C(N)SC(N)=C2C#N)cc1OC | 25.3% (inactive) | 1.94 | 0.7
74 | C=CCn1c(N)c(C(=O)Nc2ccccc2)c2nc3ccccc3nc21 | 90.9% (active) | 90.8 | 18.1
